From the supplement of paper PMC7261846 come the findings set out here.

Molecules are shown by their SMILES. ± gives the uncertainty stated by the source.

The test system of this assay is Candida albicans SNY425 biofilm. Description: biofilm OD600 with compound plus antifungal (OD600 (absorbance)); higher = more biofilm remaining.
The mark [1] stands for this setting: assay detail: disruption of 24-h mature biofilm (compound + antifungal for a second 24 h).
The mark [2] stands for this setting: assay detail: sustained inhibition (compound + antifungal during 90-min adherence and 24-h growth).

Regarding `O=c1oc(Cl)c(Cl)c2ccccc12` [3,4-Dichloroisocoumarin] + CC[C@H](C)C[C@H](C)CCCCCCCCC(=O)N[C@H]1C[C@@H](O)[C@@H](NCCN)NC(=O)[C@@H]2[C@@H](O)CCN2C(=O)[C@H]([C@H](O)CCN)NC(=O)[C@H]([C@H](O)[C@@H](O)c2ccc(O)cc2)NC(=O)[C@@H]2C[C@@H](O)CN2C(=O)[C@H]([C@@H](C)O)NC1=O [caspofungin] (first compound 12.5 µM), the “biofilm OD600” value under setting [1] was determined as 0.246 ± 0.014 and the “biofilm OD600” value under setting [2] came to 0.21 ± 0.014.
The matching figures for `CC(C)CC(=O)N[C@H](C(=O)N[C@H](C(=O)N[C@@H](CC(C)C)[C@@H](O)CC(=O)N[C@@H](C)C(=O)N[C@@H](CC(C)C)[C@@H](O)CC(=O)O)C(C)C)C(C)C` [Pepstatin A] + C[C@@H]1[C@H](O)[C@@H](C)/C=C/C=C/C=C/C=C/C=C/C=C/C=C/[C@H](O[C@@H]2O[C@H](C)[C@@H](O)[C@H](N)[C@@H]2O)C[C@@H]2O[C@](O)(C[C@@H](O)C[C@@H](O)[C@H](O)CC[C@@H](O)C[C@@H](O)CC(=O)O[C@H]1C)C[C@H](O)[C@H]2C(=O)O [amphotericin B] (first compound 12.5 µM): 0.272 ± 0.0097 and 0.199 ± 0.011.
The matching figures for `O=C(NCCCCN1CCOCC1)c1cc2ccccc2o1` + CC[C@H](C)C[C@H](C)CCCCCCCCC(=O)N[C@H]1C[C@@H](O)[C@@H](NCCN)NC(=O)[C@@H]2[C@@H](O)CCN2C(=O)[C@H]([C@H](O)CCN)NC(=O)[C@H]([C@H](O)[C@@H](O)c2ccc(O)cc2)NC(=O)[C@@H]2C[C@@H](O)CN2C(=O)[C@H]([C@@H](C)O)NC1=O [caspofungin] (first compound 12.5 µM): 0.251 ± 0.014 and 0.202 ± 0.01.
In the same order, the values of `Cc1cccc(C)c1OCC(=O)N[C@@H](Cc1ccccc1)[C@@H](O)C[C@H](Cc1ccccc1)NC(=O)[C@H](C(C)C)N1CCCNC1=O` [lopinavir] + C[C@@H]1[C@H](O)[C@@H](C)/C=C/C=C/C=C/C=C/C=C/C=C/C=C/[C@H](O[C@@H]2O[C@H](C)[C@@H](O)[C@H](N)[C@@H]2O)C[C@@H]2O[C@](O)(C[C@@H](O)C[C@@H](O)[C@H](O)CC[C@@H](O)C[C@@H](O)CC(=O)O[C@H]1C)C[C@H](O)[C@H]2C(=O)O [amphotericin B] (first compound 12.5 µM) are 0.246 ± 0.0051 and 0.14 ± 0.015.
As for `CCCCC[C@H](CC(=O)NO)C(=O)N[C@H](C(=O)N1CCC[C@H]1CO)C(C)C` [Actinonin] + OC(Cn1cncn1)(Cn1cncn1)c1ccc(F)cc1F [fluconazole] (first compound 12.5 µM), the “biofilm OD600” value under setting [1] stood at 0.267 ± 0.0099 and the “biofilm OD600” value under setting [2] stood at 0.145 ± 0.0085.
As for `O=C1Nc2ccc([N+](=O)[O-])cc2C1=O` [5-Nitroisatin] + CC[C@H](C)C[C@H](C)CCCCCCCCC(=O)N[C@H]1C[C@@H](O)[C@@H](NCCN)NC(=O)[C@@H]2[C@@H](O)CCN2C(=O)[C@H]([C@H](O)CCN)NC(=O)[C@H]([C@H](O)[C@@H](O)c2ccc(O)cc2)NC(=O)[C@@H]2C[C@@H](O)CN2C(=O)[C@H]([C@@H](C)O)NC1=O [caspofungin] (first compound 12.5 µM), the “biofilm OD600” value is, setting by setting: under setting [1], 0.255 ± 0.0081; under setting [2], 0.156 ± 0.013.
The matching figures for `O=C(O[C@@H]1Cc2c(O)cc(O)cc2O[C@@H]1c1cc(O)c(O)c(O)c1)c1cc(O)c(O)c(O)c1` [Epigallocatechin gallate] + C[C@@H]1[C@H](O)[C@@H](C)/C=C/C=C/C=C/C=C/C=C/C=C/C=C/[C@H](O[C@@H]2O[C@H](C)[C@@H](O)[C@H](N)[C@@H]2O)C[C@@H]2O[C@](O)(C[C@@H](O)C[C@@H](O)[C@H](O)CC[C@@H](O)C[C@@H](O)CC(=O)O[C@H]1C)C[C@H](O)[C@H]2C(=O)O [amphotericin B] (first compound 12.5 µM): 0.27 ± 0.017 and 0.231 ± 0.014.
The matching figures for `Cc1ccc(S(=O)(=O)N[C@@H](Cc2ccccc2)C(=O)CCl)cc1` + OC(Cn1cncn1)(Cn1cncn1)c1ccc(F)cc1F [fluconazole] (first compound 4 µM): 0.241 ± 0.01 and 0.0966 ± 0.012.
The matching figures for `O=C1Nc2ccc([N+](=O)[O-])cc2C1=O` [5-Nitroisatin] + C[C@@H]1[C@H](O)[C@@H](C)/C=C/C=C/C=C/C=C/C=C/C=C/C=C/[C@H](O[C@@H]2O[C@H](C)[C@@H](O)[C@H](N)[C@@H]2O)C[C@@H]2O[C@](O)(C[C@@H](O)C[C@@H](O)[C@H](O)CC[C@@H](O)C[C@@H](O)CC(=O)O[C@H]1C)C[C@H](O)[C@H]2C(=O)O [amphotericin B] (first compound 12.5 µM): 0.256 ± 0.005 and 0.159 ± 0.013.
